Drawing on PubChem BioAssay (NCATS), this text covers activity change, negative = inhibition, Potency and outcome for 20 compounds.

“And” between values parts separate entries of the source, which are not always exact repeats. Identical values can stand only once. Results filed as inconclusive are left out. The source made the active and inactive calls. Unless noted, calls follow the shape of the dose curve; as a rule, active = well fitted curve in either direction with a large enough effect (not every such curve was filed as active); inconclusive = small, poorly fitted or top-dose-only effect, or another doubt; inactive = flat fitted curve, though single readings scatter. Some results are limits rather than exact numbers.

Assay [1] in a line: AP1 Signaling Pathway (AID 357). Also: % is scaled to controls: 0 for no effect and ±100 for the full control effect. Particulars: ME-180 AP-1-bla reporter, EGF-induced, beta-lactamase ratio, 5 h. A digest of the protocol: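 Read-out was the 460nm/530nm emission ratio (excitation 405nm) after CCF4 loading for 2.5 hours at room temperature. Cells carried an AP-1-driven beta-lactamase reporter, were stimulated with EC50 EGF plus compound for 5 hours, and AC50 values came from titrations.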

Assay [2] addresses Cytochrome P450 1A2 (Homo sapiens) (UniProt P05177). The assay can be described thus: p450-cyp1a2 (AID 410; calls by dose curve; also: potency is read from the fitted curve at half-maximal effect;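 as to activity change, negative = inhibition: -100% = full effect of reference inhibitor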). To be noted: recombinant CYP1A2, luciferin-ME demethylation, luminescence; series mostly up to 57 µM. A digest of the protocol:
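O-Demethylation of luciferin 6' methyl ether by human CYP1A2 is monitored as luciferase luminescence. Substrate sits at Km (100uM); enzyme is 20nM. Values are scaled to 57 uM furafylline as maximal inhibition.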

Assay [3] is described as follows: NFAT Signaling Pathway (AID 444).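 Also: carbachol stimulus at about its EC50 of 1 µM final; % is scaled to controls: 0 for no effect and ±100 for the full control effect.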 Particulars: Jurkat NFAT-bla M1, carbachol, beta-lactamase ratio, 5 h. The procedure, abridged:
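Jurkat cells carrying an NFAT-driven β-lactamase reporter and co-transfected muscarinic M1 receptor were treated with compound plus carbachol (1 uM final, an EC50 level) for 5 h at 37 °C. CCF4 loading followed for 1 h at RT; 460/530 nm ratio gave %activity.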

Assay [4] can be described thus: Stat Signaling Pathway (AID 446).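 Also: ME-180 cervical cancer cells given 40 pM IL-6 alongside compound; SIE-controlled beta-lactamase reporter measured as 460/530 nm FRET emission ratio; % is scaled to controls: 0 for no effect and ±100 for the full control effect.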 Particulars: ME-180 (cervical carcinoma) SIE beta-lactamase reporter, IL-6 stimulated, 5 h; series mostly up to 17.2 µM. The procedure, abridged:
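Overnight-plated ME-180 cells bearing a STAT Inducible Element beta-lactamase reporter; 5 h co-exposure to compound and 40 pM IL-6; values normalized to 300 pM IL-6 and 125 nM JAK inhibitor controls.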

The target in assay [5] is Glucocorticoid receptor (Homo sapiens) (UniProt P04150). The assay can be described thus: GR-GFP Redistribution (AID 450;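 active = compounds whose dose series gives a full or clear partial fitted curve of increased nuclear translocation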; also: potency is read from the fitted curve at half-maximal effect). To be noted: U2OS GR-GFP nuclear translocation, laser cytometry, 2 h.
Sequence of Glucocorticoid receptor (Homo sapiens) (P04150 whole entry, looked up): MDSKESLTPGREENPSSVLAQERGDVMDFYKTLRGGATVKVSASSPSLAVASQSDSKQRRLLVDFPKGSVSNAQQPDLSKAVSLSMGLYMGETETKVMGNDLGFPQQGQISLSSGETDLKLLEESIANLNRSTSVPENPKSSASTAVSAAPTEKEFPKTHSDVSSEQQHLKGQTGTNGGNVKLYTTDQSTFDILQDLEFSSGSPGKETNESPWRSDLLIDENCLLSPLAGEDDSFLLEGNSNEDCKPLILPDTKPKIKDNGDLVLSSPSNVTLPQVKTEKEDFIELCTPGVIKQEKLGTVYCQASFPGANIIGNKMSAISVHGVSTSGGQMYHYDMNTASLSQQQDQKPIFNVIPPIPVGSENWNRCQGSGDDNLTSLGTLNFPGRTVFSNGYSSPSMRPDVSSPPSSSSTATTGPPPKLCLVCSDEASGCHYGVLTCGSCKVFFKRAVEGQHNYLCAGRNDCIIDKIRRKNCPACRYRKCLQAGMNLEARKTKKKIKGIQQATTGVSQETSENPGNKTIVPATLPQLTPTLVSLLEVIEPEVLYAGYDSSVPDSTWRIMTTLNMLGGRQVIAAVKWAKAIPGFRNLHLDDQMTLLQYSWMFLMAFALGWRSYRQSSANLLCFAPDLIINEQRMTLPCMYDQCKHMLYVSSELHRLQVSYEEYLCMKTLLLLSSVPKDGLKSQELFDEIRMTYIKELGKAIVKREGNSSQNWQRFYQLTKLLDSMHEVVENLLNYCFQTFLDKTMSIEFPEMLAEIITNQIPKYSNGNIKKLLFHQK
The target is the same in assay [6]. The assay is described as follows: GR-EFC Redistribution (AID 451; calls by dose curve; also: potency is read from the fitted curve at half-maximal effect). To be noted: CHO-K1 GR-EFC translocation, beta-gal luminescence, 2 h. A digest of the protocol:
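CHO-K1 cells stably expressing nuclear-localized β-gal enzyme acceptor and GR fused C-terminally to the enzyme donor fragment; ligand-driven nuclear translocation restores β-gal by complementation. Compounds titrated up to 46 uM final, 2 h at 37 °C; luminescence read.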

The target of assay [7] is Mitogen-activated protein kinase 10 (Mus musculus) (UniProt Q61831). The assay is described as follows: JNK3 AlphaScreen Assay (AID 530).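 Also: kinase came from lysate of stimulated human HepG2 cells; signal reports phosphorylation of biotinylated GST-cJun 1-79 at Ser73 with 10 µM ATP; % is scaled to controls: 0 for no effect and ±100 for the full control effect.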 Particulars: JNK3 lysate, c-Jun phosphorylation; series mostly up to 57.1 µM. A digest of the protocol:
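Phosphorylation of biotinylated GST-cJun(1-79) at Ser73 is measured by AlphaScreen proximity luminescence. Enzyme is JNK3 in HepG2 lysates activated with interleukin-1beta and tumor necrosis factor alpha; ATP is 10 uM final.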
A general note: In Alpha technology, singlet oxygen from a donor bead excites a nearby acceptor bead.

Sequence of Cytochrome P450 1A2 (Homo sapiens) (P05177 whole entry, looked up): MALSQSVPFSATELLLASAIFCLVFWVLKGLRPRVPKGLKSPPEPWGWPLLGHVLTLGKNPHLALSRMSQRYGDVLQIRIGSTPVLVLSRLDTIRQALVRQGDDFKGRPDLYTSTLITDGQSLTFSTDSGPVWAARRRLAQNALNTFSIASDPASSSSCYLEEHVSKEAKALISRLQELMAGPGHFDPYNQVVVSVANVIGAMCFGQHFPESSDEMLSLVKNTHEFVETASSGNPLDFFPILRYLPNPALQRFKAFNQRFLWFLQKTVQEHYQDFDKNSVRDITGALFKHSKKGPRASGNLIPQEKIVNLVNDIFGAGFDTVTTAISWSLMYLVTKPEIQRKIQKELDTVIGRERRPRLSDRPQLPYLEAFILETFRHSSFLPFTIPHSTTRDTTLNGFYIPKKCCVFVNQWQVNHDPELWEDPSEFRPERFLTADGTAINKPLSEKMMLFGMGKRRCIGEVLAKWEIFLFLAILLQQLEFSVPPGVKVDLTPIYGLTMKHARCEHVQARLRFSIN

`CCOC(=O)C1=C(C)NC(C)=C(C(=O)OC)C1c1cccc([N+](=O)[O-])c1` (centres undefined): the activity change, negative = inhibition in assay [1] (at 17.2 µM (top of the series)) was -25.4% (inactive).

Regarding `O=C(O)CN(CCOCCOCCN(CC(=O)O)CC(=O)O)CC(=O)O`, the activity change, negative = inhibition was 4.77% (inactive) in assay [1] (at 38 µM (top of the series)) and 0.822% (inactive) in assay [3] (at 38 µM (top of the series)). The Potency entry in assay [2] and in assay [7] was “inactive” throughout. Moreover, the compound was classed as inactive in assay [4]. Further, the Potency in assay [5] and in assay [6] was > 46 µM (inactive) each time.

On to `CCCC(C(=O)OCCN(CC)CC)(c1ccccc1)c1ccccc1`, for which the activity change, negative = inhibition in assay [1] (at 17.2 µM (top of the series)) was 16.9% (inactive); in assay [1] (at 38 µM (top of the series)) it was 20.9% (inactive). Also, the Potency entry in assay [2] and in assay [7] was “inactive” in each case. Also, the call in assay [4] was inactive. Also, the Potency in assay [5] was > 46 µM (inactive) and > 20.6 µM (inactive); in assay [6], > 46 µM (inactive) and > 20.6 µM (inactive).

Take `O=C(O)CN(CCN(CC(=O)O)CC(=O)O)CCN(CC(=O)O)CC(=O)O`: the activity change, negative = inhibition in assay [1] (at 17.2 µM (top of the series)) is -3.91% (inactive); in assay [1] (at 38 µM (top of the series)) it was 10% (inactive); in assay [3] (at 17.2 µM (top of the series)), -4.47% (inactive); in assay [3] (at 38 µM (top of the series)) it was 2.2% (inactive). Besides, the Potency result in assay [2] and in assay [7] was “inactive” each time. Besides, the compound was classed as inactive in assay [4]. The Potency is > 46 µM (inactive) and > 20.6 µM (inactive) in assay [5]; > 46 µM (inactive) and > 20.6 µM (inactive) in assay [6].

With `Cc1ccc(Cl)c(Nc2ccccc2C(=O)O)c1Cl`, the activity change, negative = inhibition in assay [1] (at 17.2 µM (top of the series)) is -18.4% (inactive); in assay [1] (at 38 µM (top of the series)) it was -15.5% (inactive); in assay [3] (at 17.2 µM (top of the series)), -24% (inactive) and 22.1% (inactive); in assay [3] (at 38 µM (top of the series)), 0.114% (inactive). For the same compound, the Potency entry in assay [2] and in assay [7] was “inactive” each time. In addition, the outcome in assay [4] was inactive. In addition, the Potency in assay [5] was > 46 µM (inactive) and > 20.6 µM (inactive); in assay [6] it was > 46 µM (inactive) and > 20.6 µM (inactive).

`CCCOc1ccccc1-c1nc2n[nH]nc2c(=O)[nH]1`: the activity change, negative = inhibition is -18.5% (inactive) in assay [1] (at 17.2 µM (top of the series)), -7.91% (inactive) in assay [1] (at 38 µM (top of the series)), 14.8% (inactive) in assay [3] (at 17.2 µM (top of the series)) and 2.4% (inactive) in assay [3] (at 38 µM (top of the series)). Further, the Potency in assay [2] is 5.01 µM (active) and 3.98 µM (active); in assay [5], > 46 µM (inactive) and > 20.6 µM (inactive); in assay [6], > 46 µM (inactive) and > 20.6 µM (inactive). The compound was classed as inactive in assay [4]. The Potency result in assay [7] was “inactive”.

Turning to `C[N+](C)(C)CCCCCCCCCC[N+](C)(C)C`, the activity change, negative = inhibition in assay [1] (at 17.2 µM (top of the series)) was 5.88% (inactive) and 0.653% (inactive); in assay [1] (at 38 µM (top of the series)) it was 6.36% (inactive); in assay [3] (at 17.2 µM (top of the series)), -20.5% (inactive) and -5.13% (inactive); in assay [3] (at 38 µM (top of the series)), -4.26% (inactive). Moreover, the Potency entry in assay [2] and in assay [7] was “inactive” each time. In assay [4], the compound was called inactive. The Potency in assay [5] was > 46 µM (inactive) and > 20.6 µM (inactive); in assay [6], > 46 µM (inactive) and > 20.6 µM (inactive).

For `CC(C)(C)NCC(O)c1cc(O)cc(O)c1` (centres undefined), in assay [1] (at 17.2 µM (top of the series)), the activity change, negative = inhibition was -16.4% (inactive). In addition, the compound was classed as inactive in assay [4].

Turning to `CC(C)(Oc1ccc(CCNC(=O)c2ccc(Cl)cc2)cc1)C(=O)O`, the activity change, negative = inhibition in assay [1] (at 17.2 µM (top of the series)) is 3.65% (inactive) and 3.52% (inactive); in assay [3] (at 17.2 µM (top of the series)), -9.97% (inactive) and 7.1% (inactive). The Potency result in assay [2] and in assay [7] was “inactive” in each case. In assay [4], the outcome was inactive. The Potency in assay [5] and in assay [6] was > 20.6 µM (inactive) each time.

For `C[N+](C)(C)CCOC(N)=O`, the activity change, negative = inhibition in assay [1] (at 38 µM (top of the series)) was 21.2% (inactive). Further, the Potency entry in assay [2] and in assay [7] was “inactive” in each case. Besides, the outcome in assay [4] was inactive.

Turning to `OC(CCN1CCCCC1)(c1ccccc1)C1CCCCC1` (centres undefined), the activity change, negative = inhibition in assay [1] (at 17.2 µM (top of the series)) was 5.32% (inactive); in assay [3] (at 17.2 µM (top of the series)), -77.3% (active). Further, in assay [4], the outcome was inactive.

`COCCOC(=O)C1=C(C)NC(C)=C(C(=O)OC(C)C)C1c1cccc([N+](=O)[O-])c1` (centres undefined): the figures for the activity change, negative = inhibition in assay [1] (at 17.2 µM (top of the series)) and in assay [3] (at 17.2 µM (top of the series)) were -20.8% (inactive) and -7.25% (inactive), respectively. Further, in assay [4], the outcome was inactive. In addition, in assay [5], the Potency was > 20.6 µM (inactive).

Consider `COCCCC/C(=N\OCCN)c1ccc(C(F)(F)F)cc1`, for which the activity change, negative = inhibition is 14.9% (inactive) in assay [1] (at 17.2 µM (top of the series)) and 24.5% (inactive) in assay [3] (at 17.2 µM (top of the series)). Besides, in assay [4], the outcome was inactive. Further, in assay [5], the Potency was > 20.6 µM (inactive).

As to `C[C@]12C=CC(=O)C=C1CC[C@H]1[C@@H]3C[C@@H](O)[C@](O)(C(=O)CO)[C@@]3(C)C[C@H](O)[C@@]12F`, the activity change, negative = inhibition in assay [1] (at 17.2 µM (top of the series)) was -5.22% (inactive); in assay [3] (at 17.2 µM (top of the series)), 16.1% (inactive). Also, the call in assay [4] was inactive. The Potency in assay [5] is 0.148 µM (active).

With `C[C@]12CCC(=O)C=C1CC[C@@H]1[C@@H]2CC[C@@]2(C)[C@H]1CC[C@]2(O)C(=O)CO`, the activity change, negative = inhibition in assay [1] (at 17.2 µM (top of the series)) was 14.7% (inactive); in assay [3] (at 17.2 µM (top of the series)) it was 2.94% (inactive). Besides, the outcome in assay [4] was inactive. For the same compound, the Potency in assay [5] is 0.0458 µM (active).

As for `CSc1ccc(C(=O)c2[nH]c(=O)[nH]c2C)cc1`, the activity change, negative = inhibition was -4.8% (inactive) in assay [1] (at 38 µM (top of the series)) and -2.92% (inactive) in assay [3] (at 38 µM (top of the series)). The outcome in assay [4] was inactive. Besides, the Potency entry in assay [7] was “inactive”.

For the compound `CCO/C([O-])=N/c1c[n+](N2CCOCC2)no1`, the Potency entry in assay [2] and in assay [7] was “inactive” each time. The activity change, negative = inhibition in assay [3] (at 17.2 µM (top of the series)) is -13.9% (inactive) and -20.6% (inactive); in assay [3] (at 38 µM (top of the series)) it was -9.67% (inactive). Further, the compound was called inactive in assay [4]. Also, the Potency in assay [5] was > 46 µM (inactive) and > 20.6 µM (inactive); in assay [6] it was > 46 µM (inactive) and > 20.6 µM (inactive).

In the case of `CN(C(=O)CCCOc1ccc2[nH]c(=O)ccc2c1)C1CCCCC1`, the activity change, negative = inhibition in assay [1] (at 38 µM (top of the series)) was -11.1% (inactive); in assay [3] (at 38 µM (top of the series)), -14.2% (inactive). The Potency entry in assay [2] and in assay [7] was “inactive” in each case. Besides, the result in assay [4] was inactive. For the same compound, the Potency in assay [5] and in assay [6] was > 46 µM (inactive) throughout.

Regarding `CO[C@@]1(NC(=O)CSCC#N)C(=O)N2C(C(=O)O)=C(CSc3nnnn3C)CS[C@@H]21`, the activity change, negative = inhibition in assay [1] (at 17.2 µM (top of the series)) is 6.1% (inactive); in assay [3] (at 17.2 µM (top of the series)), -23.9% (inactive). Moreover, the compound was classed as inactive in assay [4]. Further, the Potency in assay [5] is > 20.6 µM (inactive).

`CN(C)[C@@H]1C(=O)C(C(N)=O)=C(O)[C@@]2(O)C(=O)C3=C(O)c4c(O)ccc(Cl)c4[C@@H](O)[C@H]3C[C@@H]12`: the activity change, negative = inhibition in assay [1] (at 17.2 µM (top of the series)) was -3.11% (inactive); in assay [3] (at 17.2 µM (top of the series)), 0.847% (inactive). Besides, in assay [4], the compound was classed as inactive. In addition, the Potency in assay [5] was > 20.6 µM (inactive).
